# Sampled rows, rich in hits. Any-hit rate of the full collection: about 2.6%.
# KKLEB tox – cytotoxicity in KKLEB CF airway cells, primary screen, cytotoxicity control for CF NF-kB inhibitor project, cell-based, uHTS, fluorescence assay plates. AID 602141, 2011. 0.36% of 360,000 active. KKLEB CF airway cells viability, ATPlite luminescence, overnight; active compounds read low; cells stimulated with P. aeruginosa culture filtrate. activity change (cytotoxicity), % at 5 µM;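 active means corrected activity change at or below -50% at 5 µM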
# CF NFkB inh – inhibitors of PAF-induced NF-kB signaling, primary screen, cell-based, GFP fluorescence, uHTS | inhibition, % at 5 µM | 0.86% of 360,000 active | KKLEB NF-kB-GFP reporter, GFP fluorescence overnight | AID 588850, 2011;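 active means at least 50% inhibition at 5 µM, scaled per plate between neutral and stimulator controls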;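 further: PAF is a Pseudomonas aeruginosa culture filtrate used as stimulus; plate controls were PAF-stimulated DMSO wells for no effect and unstimulated DMSO wells for full effect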
# TROY NFkB inh – inhibitors of TROY-driven NF-kB signaling, primary screen, Q293 LMP1-TROYcd cells, NF-kB luciferase, uHTS | 0.98% of 360,000 active | inhibition, % at 10 µM | AID 1347056, 2019 | Q293 LMP1-TROYcd NF-kB luciferase reporter, 4 h;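 active means compounds whose plate-normalised and pattern-corrected inhibition of the luciferase reporter signal at the single screening dose is 50% or more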
# TWEAK-Fn14 inh – inhibitors of TWEAK-Fn14 signaling, primary screen, luciferase reporter cells, uHTS; TWEAK-stimulated Fn14 reporter cells, luciferase luminescence, 8 h; inhibition, % at 10 µM; 2% of 360,000 active; in the data active means inhibition above about 50%
# LGR2 antag – inhibitors of bursicon-induced LGR2 CRE-luciferase signal, primary screen, cell-based, HEK293, CRE-luciferase reporter, bursicon stimulation; Drosophila bursicon receptor LGR2 (rickets); bursicon-stimulated, 4 h; inhibition, % at 9.99 µM; 0.35% of 380,000 active;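 active means drop in luminescence signal, shown as inhibition above about 50% in the replicate tests, limit read from the data, passing the limit was not always enough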;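 further: agonist challenge used bursicon conditioned medium at about half maximal strength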
# EWS-Fli block – EWS/Fli-driven NR0B1 reporter inhibitors, primary screen, A673 cells, NR0B1 luciferase, luminescence, MLPCN library; inhibition, % at 12.6 µM; AID 651661, 2012; viability-normalised; 0.67% of 350,000 active;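 active means mean inhibition of at least 50% after viability correction, with every replicate also passing that limit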;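 further: firefly luciferase signal divided by Alamar Blue viability fluorescence both relative to DMSO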
# Starred values were filed as active, the others as inactive; · = not tested or not shown.
SMILES,KKLEB tox,CF NFkB inh,TROY NFkB inh,TWEAK-Fn14 inh,LGR2 antag,EWS-Fli block
N#Cc1c(C(F)(F)F)cc(-c2cccs2)nc1SCc1cccnc1,-11,-22,0,18,·,·
CCOC(=O)c1sc(NC(=O)Nc2cccc(Cl)c2)cc1C,-64*,60*,31,75*,13,-95
O=C(Nc1ccc(-c2nc3ccccc3o2)cc1)c1cc(-n2cnnc2)ccc1Cl,3,6,36,76*,·,·
O=C(COC(=O)c1ccc[nH]c1=O)Nc1cc(S(=O)(=O)N2CCCCC2)ccc1Cl,8,3,9,-11,-6,4
CN(C)CCCNC(=O)C[C@H]1CC[C@H]2[C@H](COc3ccc(NC(=O)C4CCC4)cc3C(=O)N2C)O1,·,·,·,·,12,-9
COC(=O)C[C@@H]1CC[C@H]2[C@@H](COc3ccc(NC(=O)Nc4ccc(C#N)cc4)cc3C(=O)N2C)O1,·,·,·,·,-6,13
COc1ccc(/C=C/C(=O)c2cc(F)ccc2OC(=O)c2ccc(OC)c(OC)c2)cc1OC,-5,5,-12,43,25,-2
O=C(CN1CCOCC1)N[C@@H]1CC[C@H](CCn2cc(C3CCCCC3)nn2)O[C@@H]1CO,·,·,·,·,8,·
CCCCCC(=O)NN=C1CCN(Cc2ccccc2)CC1,-11,6,-3,94*,8,-4
COc1ccc(/C=C/C(=O)CC(O)(c2ccccc2)C(F)(F)F)cc1 (stereo not given),-5,11,-36,29,·,·
CNC[C@@H](Cc1ccccc1)NC[C@@H](CC1CCCCC1)NCCCc1ccccc1,-96*,85*,37,-64,102*,44
COc1ccc(C(=O)Nc2ccc3ncccc3c2)cc1,-17,-8,38,75*,59*,58*
O=C(CN1CCOCC1)N[C@@H]1CC[C@H](CCNS(=O)(=O)c2ccccc2F)O[C@@H]1CO,·,·,·,·,5,-9
COCCN(CCOC)S(=O)(=O)c1ccc(C(=O)Nc2nnc(C3CC3)o2)cc1,-1,10,-10,67*,·,·
CCS(=O)(=O)N1Cc2ccccc2CC1C(=O)Nc1nc2ccccc2s1 (stereo not given),-8,-32,70*,81*,58*,·
Cn1cc(C(=O)CCl)c2ccccc21,-15,54*,0,32,-3,15
Nc1c(C(=O)NCc2ccccc2)c2nc3ccccc3nc2n1CCCN1CCOCC1,4,-31,-6,5,1,10
CC(=O)Nc1ccc2nc(NC(=O)c3ccc([N+](=O)[O-])o3)sc2c1,-24,81*,-2,24,-10,24
CC1C(=O)N(Cc2cn(CCC3OCCO3)nn2)CCS(=O)(=O)N1Cc1ccc(-c2ccc(Cl)c(Cl)c2)cc1 (stereo not given),-14,29,37,56*,0,-1
CC(=O)Nc1nnc(SCC(=O)N2CCc3ccccc32)s1,8,1,-1,8,15,1
Clc1ncnc2c1oc1ccccc12,3,-4,-22,-18,·,·
COc1ccccc1NC(=O)Nc1nc(CC(=O)N2CCN(c3ccc(F)cc3)CC2)cs1,-20,14,40,51*,9,3
